Screening data from PubChem BioAssay.
AMA1-RON2 inh = disrupts binding of P. falciparum AMA1 to RON2; AID 720542; AlphaScreen AMA1-biotinylated RON2 peptide binding; 360,000 tested, 0.2% active; Potency, µM (top dose mostly 58.2 µM), for the others: top-dose activity change, negative = inhibition, actives largely listed as inhibitors; active means well fitted inhibition curve with a large enough effect; inconclusive means small, poorly fitted or top-dose-only effect; inactive means no such curve, though single readings can be large or run the other way;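 further: potency means the concentration at half of the fitted maximal effect; 0% = vehicle wells and -100% = peptide control; nearly all actives have a fitted effect of over 45% in size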
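AMA1 (3D7) with his tag at 25 nM final met compounds first, then biotinylated RON2 peptide at 25 nM; detection used donor plus acceptor beads, 10 µg/mL apiece, read by AlphaScreen after 30 min at room temperature.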
SARS PLpro yeast = inhibitors of SARS-CoV papain-like protease in yeast | S. cerevisiae expressing SARS-CoV PLpro, growth rescue | Potency, µM (titrated, usually from 32.9 µM), for the others: top-dose activity, positive = growth rescue, actives largely listed as activators | 330,000 tested, 0.19% active; further: potency means the concentration at half of the fitted maximal effect; 0% is about no effect; nearly all actives have a fitted effect of over 55% in size
NS1 inh = blocks influenza NS1 protein function; Potency, µM (series often up to 46.1 µM), for inactives: top-dose activity, positive = more growth; 270,000 tested, 0.4% active; AID 2326; further: potency means the concentration at half of the fitted maximal effect; actives are rising curves; nearly all actives have a fitted effect of over 50% in size
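OD600 was taken as the measure of yeast growth restored by compound in an NS1-expressing S. cerevisiae strain. Cells had been washed out of glucose medium and diluted 1:100 into galactose -URA medium, pH 6.0.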
NS1 inh valid = influenza NS1 function inhibition validation. influenza NS1 function cell assay, 15-point titration. activity change, negative = inhibition, % at 32.9 µM. AID 492980. 1,400 tested, under 10 active. shares compounds with NS1 inh; further: 0% is about no effect
PR8 titer = reduces influenza A/PR/8/34 replication in MDCK cells. shares compounds with NS1 inh. MDCK infected influenza A/PR/8/34, virus titer TCID50; active compounds read low. virus titer (log TCID50), log10 TCID50 at 5 µM. 95 tested, 30% active. AID 504647; call rule not given here
* marks the source's active call; other numbers are inactive results; u = inconclusive; x = no result given; ! = a repeat was not active; [ ] = another dose, or the depositor's remark. Hits are enriched below; roughly 0.65% of the tested compounds scored in any of these assays. Unless noted, the call rests on the fitted dose curve.

SMILES	AMA1-RON2 inh	SARS PLpro yeast	NS1 inh	NS1 inh valid	others
N#C/C(=C/c1ccc(N2CCCCC2)o1)C(=O)Nc1ccc2ccccc2c1	-5.7%	18.5%	11.2µM*	1.5
CCOc1ccc(N(C(C)C(=O)NN=C2CCCCCCC2)S(C)(=O)=O)cc1 (configuration not stated)	46.1%	0.6%	-2.0%	x
Nc1nc(N)c(Cn2ccnc2)c(=O)[nH]1	x	x	-3.8%	x
CCc1ccc(NC(=O)CNC(=O)c2cn(-c3ccccc3OC)c(=O)c3ccccc23)cc1	-12.5%	26.0%	11.2µM*	29.6	PR8 titer=8.5
CC(=O)c1ccc(NC(=O)COC(=O)c2c3c(nc4ccccc24)/C(=C\c2cccs2)CCC3)cc1	-17.0%	9.6%	u	-4.6
Cc1ccc(-n2nc3c(c2NC(=O)c2ccc4c(c2)OCO4)CS(=O)C3)cc1 (configuration not stated)	15.5%	-8.8%	-4.4%	x
Cc1cc(-c2nnc(CSc3nnc(NC(=O)c4ccc(C(C)(C)C)cc4)s3)o2)ccc1[N+](=O)[O-]	-14.2%	-2.0%	0.4%	x
Cc1cc2cc(CNC(=S)Nc3ccc(OC(F)(F)F)cc3)ccc2[nH]1	65.1%	3.1%	u	16.1
CCN(CC)c1ccc(/C=N/N2CCN(c3ccccn3)CC2)cc1	-13.9%	-0.9%	0.7%	x
CCc1nnc(NS(=O)(=O)c2ccc(NC(=O)c3cc(Cl)ccc3[N+](=O)[O-])cc2)s1	8.7%	4.9%	11.2µM*	28.7	PR8 titer=8.33
COc1ccc(/C=C/C(=O)NC(=S)NNC(=O)Cc2cccs2)cc1OC	68.5%	-0.3%	5.9%	x
COc1ccc(CNC(=O)CCCCCn2c(SCC#N)nc3cc4c(cc3c2=O)OCO4)cc1	-15.4%	1.5%	11.2µM*	-16.2
CC(C)(C)C(=O)Nc1ccc(C(=O)N/N=C/c2ccccc2OC(=O)c2ccc(Cl)cc2)cc1	21.7%	5.0%	10µM*	20.5
O=C(O)c1cc(-c2ccco2)nc2ccc(Br)cc12	u	-2.5%	20µM*!	10.6
CCOC(=O)C1=C(C)NC2=C(C(=O)CCC2)C1c1cc(OC)ccc1OC (configuration not stated)	1.7%	10.9%	-0.2%	x
S=C(Nc1ccc(Oc2ccc(NC(=S)NC3CCCCC3)cc2)cc1)NC1CCCCC1	16.1%[2.32 µM]	11.2µM*	11.2µM*	-2.9
Cc1ccccc1NC(=O)CSc1ccncc1	6.1%	-0.1%	0.5%	x
CCN(CC)c1ccc(C(=O)NNC(=O)CCl)cc1	50.8%	7.9%	x	x
CC(C)NC(=O)N(C)C[C@H]1Oc2ccc(NC(=O)Nc3ccc(C(F)(F)F)cc3)cc2C(=O)N([C@H](C)CO)C[C@@H]1C	-2.4%	-0.9%	x	x
C/C=C/C1=CC(=O)C[C@H](c2ccc3c(c2)OCO3)C1	-5.6%	0.7%	x	x
Cc1cccc(-n2c(=S)[nH]c3c(oc4ccccc43)c2=O)c1	68.2%	19.4%	u	7.7
Cc1nn(-c2ccccc2)c(N2CCCC2)c1/C=N/NC(=O)c1ccccc1O	31.2%	-4.4%	-22.9%	x
COc1cc(OC)c(C2CC(=O)N3CN(c4ccccc4)CSC3=C2C#N)cc1OC (configuration not stated)	17.3%	6.8%	-84.7%	x
NC(=O)NC(Cc1ccccc1)C(=O)NNC(=O)COc1ccccc1Cl (configuration not stated)	68.2%	-0.1%	x	x
COC(=O)c1cccc(C23CC4(C2)[C@H](CN(Cc2cccnc2)[C@@H]4c2ccccc2)C3c2ccc(C(F)(F)F)cc2)c1 (some centres not stated)	8.3%	1.4%	8.91µM*	2.1
SMILES	AMA1-RON2 inh	SARS PLpro yeast	NS1 inh	NS1 inh valid	others
C[C@H]1CN([C@@H](C)CO)C(=O)CCCn2nncc2CO[C@H]1CN(C)S(=O)(=O)c1ccc(-n2cccn2)cc1	-2.3%	x	x	x
CCOC(=O)N1CCN(S(=O)(=O)N2CCCC(C(=O)NCc3ccc(OC)cc3)C2)CC1 (configuration not stated)	-1.1%	6.4%	u	-20.4
CC(C)CN1CN(Cc2ccco2)CNC1=S	-1.2%	6.2%	-5.2%	x
COc1ccccc1C(=O)NCC(=O)OC(C)C(=O)NC1CCCCC1C (configuration not stated)	-2.8%	0.2%	x	x
CC1(c2ccc(OCC#N)cc2)C=C(c2ccc(OCC#N)cc2)n2nc(C(F)(F)F)nc2N1 (configuration not stated)	0.4%	-19.4%	10µM*	u
Cn1cccc1/C=N/N1CCN(c2ccccn2)CC1	-3.6%	6.8%	u	-22.2
Cc1ccc(S(=O)(=O)N2CCN(C(=O)CSc3ccccn3)CC2)c(C)c1	-10.6%	-1.4%	x	x
Cc1nn(-c2cc(N3CCOCC3)ccc2[N+](=O)[O-])c(=O)c2ccccc12	-0.7%	-2.8%	-1.2%	x
